Test results reported in PubChem BioAssay.
The source made the active and inactive calls.

How the values were obtained:
[1] = system: PRMT1 (protein arginine N-methyltransferase 1); assay: PRMT1 binders on small-molecule microarrays, primary screen, biochemical, small-molecule microarray, 635 nm fluorescence (AID 1088); conditions: small-molecule microarray binding, higher = more signal;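 further: binding of Prmt1 protein to compounds spotted on small-molecule microarray slides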
[2] = yeast growth modulation, basal conditions, primary screen, YJM789 clinical isolate, OD600, 24 h (AID 1089);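 further: growth of clinical yeast isolate S. cerevisiae YJM 789 seeded 1000 cells per well; test concentration not given here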; conditions: S. cerevisiae YJM789 growth, higher = more signal, called active from +8 up or from −8 down
[3] = fission yeast growth modulation, primary screen, strain 972, OD600, 24 h, no modulator (AID 1090);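 further: basal condition with compound alone and no growth modifier present; test concentration not given here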; conditions: S. pombe 972 growth, higher = more signal, called active from +8 up or from −8 down
[4] = S. cerevisiae growth modulation with rapamycin, primary screen, strain BY4716, OD600, 96 h (AID 1091); conditions: higher = more signal, called active from +8 up or from −8 down; further: test concentration not given here
[5] = target: Torsin-1A-interacting protein 2 (Homo sapiens) (UniProt Q8NFQ8); assay: LULL1 binders on small-molecule microarray, primary screen, cell lysate, human LULL1 lysate, 635/667 nm fluorescence (AID 1092); conditions: hLULL1 lysate binding, 635 nm fluorescence, higher = more signal;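 further: probe is lysate of COS7 cells overexpressing human LULL1; score merges per-feature 667 nm fluorescence with signal-to-noise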
Torsin-1A-interacting protein 2 (Homo sapiens), sequence (Q8NFQ8 whole entry, looked up): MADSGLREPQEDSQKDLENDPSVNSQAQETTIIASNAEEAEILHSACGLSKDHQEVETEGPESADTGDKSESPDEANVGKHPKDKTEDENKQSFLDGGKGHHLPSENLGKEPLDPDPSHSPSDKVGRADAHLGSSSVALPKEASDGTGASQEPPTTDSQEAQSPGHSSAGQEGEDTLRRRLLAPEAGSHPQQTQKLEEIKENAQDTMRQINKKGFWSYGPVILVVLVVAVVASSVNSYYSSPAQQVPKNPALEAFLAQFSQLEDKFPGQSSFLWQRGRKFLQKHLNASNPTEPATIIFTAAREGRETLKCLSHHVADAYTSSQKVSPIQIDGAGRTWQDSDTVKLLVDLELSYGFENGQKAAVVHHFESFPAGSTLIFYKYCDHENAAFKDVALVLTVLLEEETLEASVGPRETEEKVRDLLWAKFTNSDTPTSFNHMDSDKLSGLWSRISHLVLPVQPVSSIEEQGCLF

[6] = E. coli growth modulation, two-sided OD650, primary screen, E. coli filamentation project, strain DRC41, 24 h (AID 1093); conditions: OD650, 24 h, higher = more signal, called active from +8 up or from −8 down;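 further: MC1000 strain lacking acrAB efflux and sulA so SOS filamentation is blocked; test concentration not given here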
[7] = small-molecule microarray binders of probe aLefty2, primary screen, biochemical, biotinylated probe, 635/667 nm fluorescence (AID 1094); conditions: higher = more signal;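 further: score merges spot fluorescence near 667 nm with spot signal-to-noise ratio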
[8] = system: Noggin (protein binding on small-molecule microarray); assay: Noggin binders on small-molecule microarray, primary screen, biochemical, 635/667 nm fluorescence (AID 1095); conditions: 635 nm fluorescence, higher = more signal;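 further: score merges 667 nm feature fluorescence with signal to noise over triplicate slides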
[9] = target: Neurogenic locus notch homolog protein 3 (Homo sapiens) (UniProt Q9UM47); assay: NOTCH3 binders on small-molecule microarray, primary screen, biochemical, 635/667 nm fluorescence (AID 1096); conditions: NOTCH3 binding, 635 nm fluorescence, higher = more signal
Neurogenic locus notch homolog protein 3 (Homo sapiens), sequence (Q9UM47 whole entry, looked up): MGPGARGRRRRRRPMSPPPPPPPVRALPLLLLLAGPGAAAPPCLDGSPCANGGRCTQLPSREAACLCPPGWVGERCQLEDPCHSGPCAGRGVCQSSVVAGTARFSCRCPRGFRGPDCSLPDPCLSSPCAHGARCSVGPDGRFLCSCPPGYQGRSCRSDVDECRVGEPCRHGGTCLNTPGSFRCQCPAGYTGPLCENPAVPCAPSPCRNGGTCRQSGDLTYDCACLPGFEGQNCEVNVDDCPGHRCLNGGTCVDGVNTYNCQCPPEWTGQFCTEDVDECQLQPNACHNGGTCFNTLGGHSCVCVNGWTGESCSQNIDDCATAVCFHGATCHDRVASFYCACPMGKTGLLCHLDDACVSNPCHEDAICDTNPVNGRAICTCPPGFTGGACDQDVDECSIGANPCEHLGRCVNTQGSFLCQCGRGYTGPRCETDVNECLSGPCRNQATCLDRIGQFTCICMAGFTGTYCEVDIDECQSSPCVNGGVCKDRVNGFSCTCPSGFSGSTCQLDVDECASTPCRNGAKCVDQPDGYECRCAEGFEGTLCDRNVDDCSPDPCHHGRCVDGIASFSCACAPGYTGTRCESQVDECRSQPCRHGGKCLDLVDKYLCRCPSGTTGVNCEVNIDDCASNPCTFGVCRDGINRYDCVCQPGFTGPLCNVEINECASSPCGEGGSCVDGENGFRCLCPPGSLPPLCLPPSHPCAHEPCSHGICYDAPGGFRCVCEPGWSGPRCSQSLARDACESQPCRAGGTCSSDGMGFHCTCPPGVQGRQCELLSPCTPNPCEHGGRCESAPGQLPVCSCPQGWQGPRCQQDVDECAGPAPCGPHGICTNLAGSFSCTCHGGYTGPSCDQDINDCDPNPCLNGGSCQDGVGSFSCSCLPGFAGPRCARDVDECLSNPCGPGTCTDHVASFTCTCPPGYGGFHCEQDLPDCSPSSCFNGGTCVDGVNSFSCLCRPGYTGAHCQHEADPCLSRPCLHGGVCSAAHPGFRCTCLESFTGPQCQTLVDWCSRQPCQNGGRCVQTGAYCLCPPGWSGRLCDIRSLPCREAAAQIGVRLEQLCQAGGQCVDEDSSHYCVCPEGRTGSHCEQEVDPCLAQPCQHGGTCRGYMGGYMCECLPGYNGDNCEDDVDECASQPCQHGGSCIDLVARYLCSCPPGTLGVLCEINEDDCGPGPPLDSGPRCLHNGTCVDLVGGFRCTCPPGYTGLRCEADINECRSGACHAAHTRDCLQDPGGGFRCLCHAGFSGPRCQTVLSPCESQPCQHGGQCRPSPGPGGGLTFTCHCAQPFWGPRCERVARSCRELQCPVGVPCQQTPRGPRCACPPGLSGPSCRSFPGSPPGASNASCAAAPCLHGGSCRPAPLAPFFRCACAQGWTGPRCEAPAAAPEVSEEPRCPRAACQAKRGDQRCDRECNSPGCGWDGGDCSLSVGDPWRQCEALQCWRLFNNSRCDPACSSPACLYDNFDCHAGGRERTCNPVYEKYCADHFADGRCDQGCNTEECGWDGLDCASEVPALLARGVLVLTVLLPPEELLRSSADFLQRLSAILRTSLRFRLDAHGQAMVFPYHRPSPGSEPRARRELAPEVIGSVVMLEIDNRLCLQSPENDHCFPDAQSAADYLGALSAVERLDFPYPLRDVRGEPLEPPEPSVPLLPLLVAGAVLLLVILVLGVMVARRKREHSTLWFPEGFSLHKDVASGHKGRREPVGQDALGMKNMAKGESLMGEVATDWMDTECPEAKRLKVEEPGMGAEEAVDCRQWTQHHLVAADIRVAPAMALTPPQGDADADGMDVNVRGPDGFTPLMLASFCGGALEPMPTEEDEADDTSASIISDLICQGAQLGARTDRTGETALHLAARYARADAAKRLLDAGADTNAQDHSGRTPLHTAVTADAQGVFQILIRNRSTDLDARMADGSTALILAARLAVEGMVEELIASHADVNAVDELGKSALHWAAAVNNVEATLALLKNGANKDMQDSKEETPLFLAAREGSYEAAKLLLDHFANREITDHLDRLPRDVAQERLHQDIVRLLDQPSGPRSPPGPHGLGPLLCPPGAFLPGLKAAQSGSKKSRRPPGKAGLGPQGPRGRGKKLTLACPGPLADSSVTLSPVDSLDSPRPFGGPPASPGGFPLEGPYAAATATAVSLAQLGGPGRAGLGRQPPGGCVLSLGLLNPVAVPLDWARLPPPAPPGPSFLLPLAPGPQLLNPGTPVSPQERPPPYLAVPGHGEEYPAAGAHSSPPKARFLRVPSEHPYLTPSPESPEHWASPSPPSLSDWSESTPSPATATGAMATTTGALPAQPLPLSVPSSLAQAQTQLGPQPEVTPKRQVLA

[10] = small-molecule microarray binders of probe aEGFR, primary screen, biochemical, biotinylated probe, 635/667 nm fluorescence (AID 1097); conditions: higher = more signal;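 further: probe is a biotinylated anti-EGFR antibody binding compounds printed on slides; score combines fluorescence near 667 nm and signal to noise of each spot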

| SMILES | composite z-score [1] | z-score [2] | z-score [3] | z-score [4] | composite z-score [5] | z-score [6] | composite z-score [7] | composite z-score [8] | composite z-score [9] | composite z-score [10] |
| --- | --- | --- | --- | --- | --- | --- | --- | --- | --- | --- |
| CCOc1cc(C(O)C2C=CC3C(=O)N(c4ccccc4)C(=O)C3N2Nc2ccc(C(C)C)cc2)ccc1O (stereo not given) | 1.55 | 0.471 (inactive) | -1.28 (inactive) | 0.597 (inactive) | 3.42 | -1.14 (inactive) | 0.0261 | 0.107 | 1.1 | -0.0581 |
| C=CC[C@]12N=C(c3ccc(OCCCO)cc3)O[C@H]1c1ccccc1N(CCS(=O)(=O)c1ccccc1)C2=O | 1.49 | -1.07 (inactive) | -1.51 (inactive) | 0.811 (inactive) | 2.14 | 1.02 (inactive) | 0.0561 | 0.698 | 1.07 | -0.0828 |
| C=CCN1C(=O)[C@]2(Cc3ccccc3)N=C(c3ccc(OCCCO)cc3)O[C@@H]2c2ccccc21 | 1.53 | 0.331 (inactive) | -0.694 (inactive) | 1.46 (inactive) | 3.13 | 0.482 (inactive) | 0.295 | 1.2 | 1.15 | 0.133 |
| CN1C(=O)C2C=CC(C(O)C=Cc3ccc([N+](=O)[O-])cc3)N(Nc3ccccc3)C2C1=O (stereo not given) | 1.51 | -0.131 (inactive) | -1.18 (inactive) | -0.656 (inactive) | 1.62 | -1.35 (inactive) | 0.0849 | 0.577 | 1.12 | -0.0372 |
| CC#CC(=O)Oc1ccc(Br)cc1C=CC(=O)OCC | 0.162 | -23.6 (active) | -16 (active) | -2.38 (inactive) | 1.18 | -0.0056 (inactive) | 0.188 | -0.157 | 0.0254 | -0.0765 |
| CC(C)[Si](C#C[Si](C(C)C)(C(C)C)C(C)C)(O[C@H](C)c1cn(Cc2ccccc2)nn1)C(C)C | 1.04 | 0.319 (inactive) | 0.497 (inactive) | -0.109 (inactive) | 1.92 | 1.32 (inactive) | -0.0936 | 0.369 | 0.928 | 0.0026 |
| COCCOC(=O)N1C(=O)[C@@]2(c3ccccc31)[C@H](C(N)=O)[C@H]1C(=O)O[C@H](c3ccccc3)[C@H](c3ccccc3)N1[C@@H]2c1ccc(O)cc1 | 1.38 | -1.19 (inactive) | -1.3 (inactive) | 0.695 (inactive) | 3.1 | 0.628 (inactive) | -0.166 | -0.32 | 0.129 | -0.171 |
